The source of these data is PubChem BioAssay (Tox21).

Records with an inconclusive call do not appear. Entries that show only a call come without a potency. Unmarked numbers belong to inactive results. Calls of active or inactive are those of the source. Calls follow the shape of the dose curve; as a rule, active = well fitted cell-killing curve with a large enough effect in the repeat runs; inconclusive = weak or mixed curves, or effect the other way; inactive = flat fitted curve, though single readings scatter.

A short description of one experiment: cAMP Responsive Elements (CRE) small molecule antagonists, cell-based qHTS assay: qHTS cell viability counter screen (AID 2060913). Also: nearly all actives have a fitted effect of over 40% in size. Conditions: CRE-bla HEK293T viability, CellTiter-Glo luminescence, 5 h; series mostly up to 92.4 µM. In short, it runs like this: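 CRE-bla HEK293T cells were seeded in assay medium with 10% dialyzed FBS, incubated 18 hrs at 37 C, then exposed to compounds plus 0.25 uM final NKH477 for 3 hrs. Viability was read by CellTiter-Glo luminescence after 30 min, in the same wells.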
For orientation: Quantitative high-throughput screening tests each substance at several concentrations.
On to `O=C(C(Cl)(Cl)Cl)C(Cl)(Cl)Cl`, for which the Potency result is “inactive”.

In the case of `CCOP(=S)(OCC)SCn1c(=O)oc2cc(Cl)ccc21`, the Potency entry was “inactive”.

For `CCOC(=O)C1(c2ccccc2)CCN(CCC(C#N)(c2ccccc2)c2ccccc2)CC1`, the Potency result is “inactive”.

Take `CCOP(=S)(OCC)SCSc1cc(Cl)ccc1Cl`: the Potency result was “inactive”.

On to `Brc1c(Br)c(Br)c(Br)c(Br)c1Br`, for which the viability change, negative = cytotoxic was 0.231% [at 8.39 µM].

As for `CCCCn1cc[n+](C)c1`, the Potency result is “inactive”.

For `CC(C)CCCCCCCOP(=O)(Oc1ccccc1)Oc1ccccc1`, the Potency result is “inactive”.

`CC1=NNC(=O)N(/N=C/c2cccnc2)C1`: the Potency result was “inactive”.

With `[Cl][Sb]([Cl])[Cl]`, the Potency entry is “inactive”.

In the case of `Cc1ccc(N)cc1Cl`, the Potency entry is “inactive”.

`N#CCCC#N`: the Potency result was “inactive”.

Consider `BrCCc1ccccc1`, for which the Potency entry was “inactive”.

For `O=c1[nH]oc2c1CCNC2`, the Potency result was “inactive”.

Consider `Nc1ccc(Oc2ccc(N)cc2)cc1`, for which the Potency result was “inactive”.

For the molecule `O=C(Nc1ccc2[nH]ccc2c1)c1cc2cc(F)ccc2n1Cc1cccc(F)c1`, the Potency entry was “inactive”.

With `O=C(O)C1C2CCC(O2)C1C(=O)O` (stereo not given), the Potency entry is “inactive”.

On to `COc1nc(C)nc(NC(=O)NS(=O)(=O)c2ccccc2Cl)n1`, for which the Potency result is “inactive”.

`CCC(C)(CC)c1cc(NC(=O)c2c(OC)cccc2OC)on1`: the Potency entry was “inactive”.

As to `O=[N+]([O-])c1ccc(Oc2ccc(Cl)cc2Cl)cc1`, the Potency entry is “inactive”.

In the case of `Cn1sc(Cl)cc1=O`, the Potency entry was “inactive”.

Turning to `COC(=O)COc1ccc(Cl)cc1Cl`, the Potency entry was “inactive”.

For `c1ccc2c(c1)Nc1ccccc1S2`, the Potency entry was “inactive”.

Consider `CCc1ccccc1C`, for which the Potency entry was “inactive”.

As for `C[C@]12CC[C@H]3[C@@H](CCC4=CC(=O)CC[C@@H]43)[C@@H]1CC[C@@H]2O`, the Potency entry is “inactive”.

As for `CC(C)(O)C(Cl)(Cl)Cl`, the Potency result is “inactive”.

For `O=S1(=O)OCCO1`, the Potency result is “inactive”.

Take `C=CC=O`: the Potency result was “inactive”.

As for `FC(F)(F)c1ccc(Cl)cc1`, the Potency entry is “inactive”.

Regarding `CCCCN(N=O)C(=N)N[N+](=O)[O-]`, the Potency result was “inactive”.

For the molecule `O=P(Oc1ccccc1)(Oc1ccccc1)Oc1ccccc1`, the Potency entry was “inactive”.

`Nc1ccc(N=Nc2ccc(-c3ccc(N=Nc4c(S(=O)(=O)O)cc5cc(S(=O)(=O)O)c(N=Nc6ccccc6)c(O)c5c4N)cc3)cc2)c(N)c1`: the Potency result was “inactive”.

As for `CCCC(C)C1(CC)C(=O)N=C(S)NC1=O` (stereo not given), the Potency entry is “inactive”.

Turning to `CN1C(=O)C(O)N=C(c2ccccc2)c2cc(Cl)ccc21` (stereo not given), the Potency result was “inactive”.

For the molecule `Clc1ccc(-c2ccc(Cl)c(Cl)c2Cl)c(Cl)c1Cl`, the Potency result was “inactive”.

For the molecule `CCCN(CC)CC1COC2(CCC(C(C)(C)C)CC2)O1` (stereo not given), the Potency entry is “inactive”.

For the molecule `CC[n+]1ccccc1`, the Potency entry is “inactive”.

As to `CN=C=O`, the Potency result is “inactive”.

For the molecule `Cc1cc(Cl)ccc1OCC(=O)O`, the Potency entry was “inactive”.

With `COc1ccc(C(CN(C)C)C2(O)CCCCC2)cc1` (stereo not given), the Potency entry was “inactive”.

Regarding `CCOC(=O)NC(O)C(Cl)(Cl)Cl` (stereo not given), the Potency entry was “inactive”.

A further experiment is described as follows: cAMP Responsive Elements (CRE) small molecule agonists, cell-based qHTS assay: qHTS cell viability counter screen (AID 2060914). Also: nearly all actives have a fitted effect of over 50% in size. Conditions: CRE-bla HEK293T viability, CellTiter-Glo luminescence, 5 h; series mostly up to 92.4 µM. In short, it runs like this:
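CRE-bla HEK293T cells in 10% dialyzed FBS medium were exposed to compounds for 3 h at 37C after 18 h plating. CellTiter-Glo was then added in the same wells, and luminescence was read after 30 min at room temperature.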
Take `O=C(C(Cl)(Cl)Cl)C(Cl)(Cl)Cl`: the Potency entry was “inactive”.

As to `CCOP(=S)(OCC)SCn1c(=O)oc2cc(Cl)ccc21`, the Potency result was “inactive”.

As for `CCOC(=O)C1(c2ccccc2)CCN(CCC(C#N)(c2ccccc2)c2ccccc2)CC1`, the Potency result is “inactive”.

For `CCOP(=S)(OCC)SCSc1cc(Cl)ccc1Cl`, the Potency entry was “inactive”.

For `Brc1c(Br)c(Br)c(Br)c(Br)c1Br`, the activity change, negative = cytotoxicity is 7.31% [at 8.39 µM].

In the case of `CCCCn1cc[n+](C)c1`, the Potency entry is “inactive”.

With `CC(C)CCCCCCCOP(=O)(Oc1ccccc1)Oc1ccccc1`, the Potency entry is “inactive”.

As to `CC1=NNC(=O)N(/N=C/c2cccnc2)C1`, the Potency entry was “inactive”.

On to `[Cl][Sb]([Cl])[Cl]`, for which the Potency result was “inactive”.

With `Cc1ccc(N)cc1Cl`, the Potency result is “inactive”.

`N#CCCC#N`: the Potency result is “inactive”.

As to `BrCCc1ccccc1`, the Potency entry is “inactive”.

Take `O=c1[nH]oc2c1CCNC2`: the Potency result is “inactive”.

Turning to `Nc1ccc(Oc2ccc(N)cc2)cc1`, the Potency result is “inactive”.

For `O=C(Nc1ccc2[nH]ccc2c1)c1cc2cc(F)ccc2n1Cc1cccc(F)c1`, the Potency entry is “inactive”.

In the case of `O=C(O)C1C2CCC(O2)C1C(=O)O` (stereo not given), the Potency result was “inactive”.

As to `COc1nc(C)nc(NC(=O)NS(=O)(=O)c2ccccc2Cl)n1`, the Potency entry was “inactive”.

Regarding `CCC(C)(CC)c1cc(NC(=O)c2c(OC)cccc2OC)on1`, the Potency entry is “inactive”.

Take `O=[N+]([O-])c1ccc(Oc2ccc(Cl)cc2Cl)cc1`: the Potency entry was “inactive”.

As for `Cn1sc(Cl)cc1=O`, the Potency entry is “inactive”.

With `COC(=O)COc1ccc(Cl)cc1Cl`, the Potency entry is “inactive”.

As for `c1ccc2c(c1)Nc1ccccc1S2`, the Potency entry was “inactive”.

For `CCc1ccccc1C`, the Potency result is “inactive”.

Turning to `C[C@]12CC[C@H]3[C@@H](CCC4=CC(=O)CC[C@@H]43)[C@@H]1CC[C@@H]2O`, the Potency entry is “inactive”.

For the molecule `CC(C)(O)C(Cl)(Cl)Cl`, the Potency result was “inactive”.

As to `O=S1(=O)OCCO1`, the Potency result was “inactive”.

Consider `C=CC=O`, for which the Potency entry is “inactive”.

On to `FC(F)(F)c1ccc(Cl)cc1`, for which the Potency entry is “inactive”.

As to `CCCCN(N=O)C(=N)N[N+](=O)[O-]`, the Potency result is “inactive”.

Turning to `O=P(Oc1ccccc1)(Oc1ccccc1)Oc1ccccc1`, the Potency result was “inactive”.

Regarding `Nc1ccc(N=Nc2ccc(-c3ccc(N=Nc4c(S(=O)(=O)O)cc5cc(S(=O)(=O)O)c(N=Nc6ccccc6)c(O)c5c4N)cc3)cc2)c(N)c1`, the Potency result was “inactive”.

As for `CCCC(C)C1(CC)C(=O)N=C(S)NC1=O` (stereo not given), the Potency entry is “inactive”.

`CN1C(=O)C(O)N=C(c2ccccc2)c2cc(Cl)ccc21` (stereo not given): the Potency entry was “inactive”.

As to `Clc1ccc(-c2ccc(Cl)c(Cl)c2Cl)c(Cl)c1Cl`, the Potency entry is “inactive”.

With `CCCN(CC)CC1COC2(CCC(C(C)(C)C)CC2)O1` (stereo not given), the Potency result is “inactive”.

As for `CC[n+]1ccccc1`, the Potency entry is “inactive”.

Turning to `CN=C=O`, the Potency result was “inactive”.

Consider `Cc1cc(Cl)ccc1OCC(=O)O`, for which the Potency entry was “inactive”.

With `COc1ccc(C(CN(C)C)C2(O)CCCCC2)cc1` (stereo not given), the Potency result is “inactive”.

Turning to `CCOC(=O)NC(O)C(Cl)(Cl)Cl` (stereo not given), the Potency entry is “inactive”.
